Sampled rows, rich in hits. Any-hit rate of the full collection: about 10%.
HCT116 PTEN-null = growth suppression of PTEN-null HCT116, primary screen, cell-based, CellTiter-Glo; HCT116 PTEN-null viability, 60 h; hits give low values; viability, % at 10 µM; hit rate 1.2% among 140,000; AID 827, 2007;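 active = viability at or below a set limit, 4 SD under the median of all tested compounds, cut at about 3.7% in these data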;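 note: PTEN knockout HCT116 line with beta catenin targeted HCT116 as companion control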
ROMK primary = ROMK potassium channel modulators, primary screen, cell-based, thallium flux, MLSMR library; ATP-sensitive inward rectifier potassium channel 1 (Homo sapiens), P48048; hit rate 2% among 130,000; AID 1918, 2009; B-score at 10 µM; Tet-inducible ROMK, thallium flux fluorescence; actives lie on both sides;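 active = signal ratio slope over the read window, or its plate-corrected B-score, at least 3 SD from the plate mean, either direction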;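 note: B-score of the F/F0 ratio slope over 7 to 12 s after thallium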
Target sequence (P48048 whole entry, looked up): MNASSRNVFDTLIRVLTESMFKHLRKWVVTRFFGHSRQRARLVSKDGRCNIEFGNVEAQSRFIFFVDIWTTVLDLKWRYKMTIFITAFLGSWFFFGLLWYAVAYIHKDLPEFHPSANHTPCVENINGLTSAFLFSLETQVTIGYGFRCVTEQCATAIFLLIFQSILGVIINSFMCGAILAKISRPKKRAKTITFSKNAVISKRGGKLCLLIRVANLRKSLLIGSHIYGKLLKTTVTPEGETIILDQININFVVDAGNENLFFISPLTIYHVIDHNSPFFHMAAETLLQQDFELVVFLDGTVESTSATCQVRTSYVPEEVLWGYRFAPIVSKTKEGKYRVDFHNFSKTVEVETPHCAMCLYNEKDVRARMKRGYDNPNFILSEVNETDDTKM
HCT116 bCat-KO = primary screen for growth suppressors in beta-catenin knockout HCT116 cells (colon tumor, human). HCT116 beta-catenin knockout viability, CellTiter-Glo, 60 h; hits give low values. viability, % at 10 µM. hit rate 1.5% among 140,000;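 active = viability at or under a set limit, the compound median less 4 SD, cut at about 6% in these data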;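 note: 0% = Hyamine 1622 control at 20 µM and 100% = untreated cell control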
p97 inhibitor = inhibitors of human p97 ATPase, primary screen, biochemical; Transitional endoplasmic reticulum ATPase (Homo sapiens), P55072; recombinant p97 ATPase, Kinase-Glo ATP luminescence, 3 h; inhibition, % at 8 µM; hit rate 0.42% among 220,000; in the data active = inhibition above about 15%;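 note: 0% = DMSO vehicle and 100% = wells lacking enzyme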
L major viab = Leishmania major promastigote growth inhibition, primary screen; Leishmania major promastigotes, resazurin fluorescence viability; inhibition, % at 10 µM; hit rate 9% among 200,000; AID 1063, 2008; in the data active = inhibition above about 50%;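 note: promastigotes grown with compound for 44 hours at 28 °C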
INS promoter inh = inhibitors of insulin promoter-driven GFP, primary screen, imaging, TRM-6 cells (human fetal islet line), eGFP reporter, cell count | reporter expression induced with tamoxifen | inhibition, % at 2 µM | hit rate 0.9% among 130,000 | AID 1273, 2008;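 active = inhibition above the mean plus 3 SD, with well images judged a real hit on visual review, cut at about 60% in these data, passing the limit was not always enough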
Active calls of the source: *.

`COc1ccc2c(c1)N(C)C(=O)CC(c1ccccc1)=N2` gave HCT116 PTEN-null 105, ROMK primary 0.046, HCT116 bCat-KO 105, p97 inhibitor 2 and L major viab -3.
`CCn1c(=O)cc(C(=O)OC)sc1=Nc1ccc(F)c(F)c1` gave HCT116 PTEN-null 2.0*, HCT116 bCat-KO 2.2*, p97 inhibitor -2 and L major viab 86*.
Screening Cc1ccc(C(=O)N(CCCN(C)C)c2nc3ccc(Cl)cc3s2)cc1C returned ROMK primary 0.57, p97 inhibitor -2, L major viab 82* and INS promoter inh -29.
For COc1cc(CNc2ccc(N3CCCC3)cc2)ccc1OCc1ccccc1F the results were HCT116 PTEN-null 70, ROMK primary 0.21, HCT116 bCat-KO 60, p97 inhibitor 5, L major viab 2 and INS promoter inh 11.
Screening O=C(N/N=C/c1cc([N+](=O)[O-])ccc1O)NC12CC3CC(CC(C3)C1)C2 returned HCT116 PTEN-null 54, ROMK primary -0.8, HCT116 bCat-KO 45, p97 inhibitor 1, L major viab 33 and INS promoter inh -94.
O=C(COC(=O)c1ccc([N+](=O)[O-])s1)NCc1ccccc1 was read as HCT116 PTEN-null 93, HCT116 bCat-KO 88, p97 inhibitor 0 and L major viab 12.
Fc1ccccc1Cc1noc(CN2CCN(C/C=C/c3ccccc3)CC2)n1 was read as ROMK primary -1.3, p97 inhibitor -1 and L major viab 85*.
Screening Cc1ccc(C(=O)c2cc([N+](=O)[O-])ccc2N2CCOCC2)cc1 returned HCT116 PTEN-null 14, HCT116 bCat-KO 15, p97 inhibitor -5, L major viab 46 and INS promoter inh -72.
`CCOCCCNC(=S)Nc1ccc(S(N)(=O)=O)cc1` gave HCT116 PTEN-null 94, HCT116 bCat-KO 95, p97 inhibitor 5, L major viab -5 and INS promoter inh -17.
For CC(C)C(Nc1ccc(S(=O)(=O)N2CCOCC2)cc1[N+](=O)[O-])C(=O)O (stereo unspecified) the results were ROMK primary 0.56, p97 inhibitor 6 and L major viab -3.
`CCCCn1c(CN2CCN(C)CC2)nc2ccccc21` gave HCT116 PTEN-null 100, ROMK primary -0.087, HCT116 bCat-KO 93, p97 inhibitor -5 and L major viab 61*.
For Cn1c(=O)n(C)c2cc(NC(=O)COc3ccc(Cl)cc3)ccc21 the results were ROMK primary 0.48, p97 inhibitor -5, L major viab -1 and INS promoter inh -11.
For COc1cc(CN2CCN(CCc3ccccc3)C(CCO)C2)cc(OC)c1 (stereo unspecified) the results were ROMK primary 0.54, p97 inhibitor 2 and L major viab 64*.
COc1ccc(/C=C\C(=O)c2c(O)ccc3c(C)cc(=O)oc23)cc1OC was read as HCT116 PTEN-null 25, HCT116 bCat-KO 20, p97 inhibitor 4, L major viab 100* and INS promoter inh 50.
For CC(NC(=O)CNC(=S)N(Cc1ccccc1)Cc1cccnc1)c1ccccc1 (stereo unspecified) the results were ROMK primary -0.61, p97 inhibitor 3, L major viab 65* and INS promoter inh -17.
Cc1c(C(=O)NCCSCc2cccc(C(F)(F)F)c2)cnn1-c1ccc(Cl)cc1 was read as p97 inhibitor 1.
Screening N#C/C(=C\c1ccc(-c2cccc([N+](=O)[O-])c2)o1)c1nnc(N2CCOCC2)n1-c1ccccc1 returned ROMK primary 0.025, p97 inhibitor 0, L major viab 63* and INS promoter inh -30.
Screening CN1C/C(=C/c2cccnc2)C(=O)/C(=C/c2cccnc2)C1 returned HCT116 PTEN-null 2.1*, ROMK primary -3.5*, HCT116 bCat-KO 2.1*, p97 inhibitor 1, L major viab 100* and INS promoter inh -68.
`COc1ccc(S(=O)(=O)Nc2ccccc2C(=O)NCc2ccco2)cc1` gave HCT116 PTEN-null 90, ROMK primary -0.023, HCT116 bCat-KO 110, p97 inhibitor 2, L major viab -5 and INS promoter inh 0.
Screening N#Cc1cnn(-c2nc3sc4c(c3c(=O)[nH]2)CCCC4)c1N returned HCT116 PTEN-null 17, HCT116 bCat-KO 21, p97 inhibitor 1, L major viab 94* and INS promoter inh 0.
`Cc1cccc2cc(C#N)c(SCCN3CCCCC3)nc12` gave ROMK primary -1.1, p97 inhibitor 1, L major viab 100* and INS promoter inh -53.
For N#Cc1nc(-c2ccc(OCc3ccccc3Cl)cc2)oc1NCCCn1ccnc1 the results were HCT116 PTEN-null 19, ROMK primary 0.19, HCT116 bCat-KO 25, p97 inhibitor 1 and L major viab 99*.
`Oc1ccccc1Cn1c(-c2ccccc2O)nc2ccccc21` gave HCT116 PTEN-null 66, ROMK primary -0.79, HCT116 bCat-KO 74, p97 inhibitor 10, L major viab 11 and INS promoter inh -36.
Screening Cc1cnc(C(=O)OCC(=O)c2cc(C)n(C)c2C)cn1 returned ROMK primary -1, p97 inhibitor 0 and L major viab -4.
CCN(CC)c1ccc(C(=O)OCc2cc(=O)oc3cc(O)ccc23)cc1 was read as HCT116 PTEN-null 0.2*, HCT116 bCat-KO 0.9*, p97 inhibitor -1, L major viab 12 and INS promoter inh 33.
`Cc1cc(C)c(S(=O)(=O)NCCC2CCCN2C)c(C)c1` (stereo unspecified) gave HCT116 PTEN-null 95, ROMK primary -1.1, HCT116 bCat-KO 93, p97 inhibitor -7, L major viab 97* and INS promoter inh -47.
`Cc1ccc(C(=O)NC(=C(Cl)Cl)S(=O)(=O)c2ccc(C)cc2)cc1` gave HCT116 PTEN-null 75, HCT116 bCat-KO 80, p97 inhibitor 11, L major viab 62* and INS promoter inh 37.
Screening CCOC(=O)c1sc2nc(C)[nH]c(=S)c2c1C returned p97 inhibitor -1, L major viab -3 and INS promoter inh 79*.
For CC1(C)CC(C(CC(=O)N2CCCC2)Cc2ccccc2)CCO1 (stereo unspecified) the results were p97 inhibitor 4.
Screening Cc1ccc(S(=O)(=O)N2Cc3ccccc3CC2C(=O)Nc2ccc3c(c2)OCO3)cc1 (stereo unspecified) returned HCT116 PTEN-null 78, ROMK primary -1, HCT116 bCat-KO 85, p97 inhibitor 2, L major viab 100* and INS promoter inh -19.
c1ccc2c(c1)nc(N1CCCCC1)c1ccccc12 was read as p97 inhibitor -6.
Screening N#CCCN1CCN(Cc2cc(-c3ccccc3)ccc2O)CC1 returned HCT116 PTEN-null 87, ROMK primary -1.3, HCT116 bCat-KO 84, p97 inhibitor -8 and L major viab 91*.

High-throughput results from PubChem BioAssay.
